High-throughput results (PubChem)
Gal4-VP16 FLuc – VP16 counterscreen qHTS for inhibitors of ROR gamma transcriptional activity; Drosophila S2 Gal4-VP16 UAS-luciferase, luminescence, 20 h; Potency, µM (series often up to 53.6 µM), for the others: at the top dose activity, negative = inhibition, hits mostly inhibitors; actives 3.5% (n = 310,000); AID 2546, 2010;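 note: Gal4-VP16 expression switched on by copper sulfate through the metallothionein promoter; nearly all actives have a fitted effect of over 50% in size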
RORg inh – qHTS for inhibitors of ROR gamma transcriptional activity. Nuclear receptor ROR-gamma (Mus musculus), P51450. Drosophila S2 Gal4-RORgamma UAS-luciferase reporter, 20 h. Potency, µM (titrated, usually from 53.6 µM), inactives show at the highest dose activity change, negative = inhibition, hits mostly inhibitors. actives 5.4% (n = 310,000). AID 2551, 2010; note: nearly all actives have a fitted effect of over 60% in size
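Read-out: Photinus luciferase luminescence; inhibitors lower reporter signal. Insect Schneider cells with Gal4-ROR gamma fusion under metallothionein promoter, UAS reporter; 700 uM final copper sulfate induction, 20 hr, ambient temperature.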
TDP1 cell noCPT – qHTS for Inhibitors of human tyrosyl-DNA phosphodiesterase 1 (TDP1): qHTS in cells in absence of CPT | actives 15% (n = 420,000) | Potency, µM (series often up to 46.2 µM), without a hit: at the top dose activity change, negative = growth inhibition, usual class: inhibitors | DT40 Tdp1-/- hTDP1 cells, no CPT, ATP luminescence, 48 h | AID 686978, 2013; note: nearly all actives have a fitted effect of over 55% in size
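Chicken DT40 Tdp1-/- cells stably complemented with human TDP1 were seeded at 400 cells/well with DMSO in place of 20 nM camptothecin. After compound pinning, cells grew at least 48 hr at 37 °C; viability read by CellTiter-Glo luminescence.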
TDP1 inh – qHTS Assay for Inhibitors of Tyrosyl-DNA Phosphodiesterase (TDP1) | Potency, µM (series often up to 130 µM), for the others: at the top dose activity change, negative = inhibition, usual class: inhibitors | recombinant TDP1, AlphaScreen DNA substrate cleavage | AID 485290, 2010 | Tyrosyl-DNA phosphodiesterase 1 (Homo sapiens), Q9NUW8 | actives 0.28% (n = 350,000); note: nearly all actives have a fitted effect of over 40% in size
Target sequence (Q9NUW8 whole entry, looked up): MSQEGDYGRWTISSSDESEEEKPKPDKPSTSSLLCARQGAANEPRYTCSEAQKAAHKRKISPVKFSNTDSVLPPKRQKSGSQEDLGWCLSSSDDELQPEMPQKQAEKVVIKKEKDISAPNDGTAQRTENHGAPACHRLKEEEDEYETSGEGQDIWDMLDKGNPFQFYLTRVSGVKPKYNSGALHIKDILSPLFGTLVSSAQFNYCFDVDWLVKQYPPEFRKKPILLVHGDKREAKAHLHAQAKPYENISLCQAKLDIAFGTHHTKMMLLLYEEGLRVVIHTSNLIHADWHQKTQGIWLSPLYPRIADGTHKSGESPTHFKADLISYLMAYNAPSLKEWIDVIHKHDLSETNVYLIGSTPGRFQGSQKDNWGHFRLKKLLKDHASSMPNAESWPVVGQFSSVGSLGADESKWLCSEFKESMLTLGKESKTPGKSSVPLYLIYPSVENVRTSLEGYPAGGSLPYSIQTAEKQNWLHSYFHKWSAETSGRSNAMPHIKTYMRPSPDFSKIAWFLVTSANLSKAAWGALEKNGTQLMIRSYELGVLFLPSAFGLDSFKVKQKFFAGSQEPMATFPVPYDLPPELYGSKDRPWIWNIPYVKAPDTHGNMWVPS
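E. coli-derived human Tdp1, 1 nM final. Cpd preinc 15 min RT; substrate 15 nM final, 5 min RT; AS bead mix 10 ug/ml final, 10 min RT. Signal loss = tyrosine-FITC cleavage. No-enzyme wells = max signal.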
TDP1 cell CPT – qHTS for Inhibitors of human tyrosyl-DNA phosphodiesterase 1 (TDP1): qHTS in cells in presence of CPT; actives 12% (n = 420,000); chicken DT40 Tdp1-/-;hTDP1 cells + 20 nM CPT, ATP luminescence, 48 h; Potency, µM (titrated, usually from 46.2 µM), for the others: at the top dose activity change, negative = growth inhibition, usual class: inhibitors; note: nearly all actives have a fitted effect of over 55% in size
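Cell growth measured by CellTiter-Glo luminescence after a minimum 48 h, 37 C compound exposure with 20 nM CPT in Tdp1-knockout DT40 cells stably expressing hTDP1, seeded 400/well; qHTS titration format.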
Starred values were filed as active, the others as inactive; ? = inconclusive; · = no result shown; ! = not active in a repeat; [ ] = remark or other dose. This is a sample that favours compounds with a hit; in the whole collection about 19% have one here. Calls come from the whole dose curve; as a rule, active = well fitted curve in the direction sought with a large enough effect; inconclusive = small, poorly fitted or top-dose-only effect, or another doubt; inactive = no such curve, though single readings can be large; an effect the other way counts as inactive or inconclusive. % is set by controls: 0 for no effect and ±100 for the full control effect; potency is the fitted concentration of half-maximal effect.

SMILES	Gal4-VP16 FLuc	RORg inh	TDP1 cell noCPT	TDP1 inh	TDP1 cell CPT
COc1ccc(OC)c(NC(=O)c2cnc(N3CCCC3)nc2C)c1	·	·	-14.1%	1.2%	-1.0%
CN1C(=O)C(CC(=O)NC2CCCCC2)N(C)C1=O (stereo not given)	0.7%	10.8%	-2.3%	1.3%	4.2%
COc1ccc(-c2cn[nH]c2-c2ccc(OCc3ccccc3F)cc2O)cc1OC	?	?	11.6µM*	11.4%	29.1µM*
COc1ccc(NC2CCCN(C(=O)CCc3scnc3C)C2)cc1 (stereo not given)	0.4%	-15.3%	5.9%	4.4%	3.1%
C=CCn1c(=O)c2ccccc2n2c(SCc3nc4ccccc4s3)nnc12	-1.0%	?	16.4µM*	-2.0%	?
CCn1c(SCC(=O)Nc2ccccc2C(=O)OC)nnc1-c1ccoc1C	8.6%	-17.9%[10 µM]	29.1µM*	5.0%	-28.8%
CS(=O)(=O)N(CC(=O)N1CCN(c2cccc(Cl)c2)CC1)c1cccc(F)c1	·	?	16.4µM*	1.1%	?
C#CCOC(=O)Nc1cccn(Cc2c(Cl)cccc2Cl)c1=O	-5.9%	?	10.3µM*	2.0%	20.6µM*
CCOC(=O)C1(Cc2ccc(Cl)cc2)CCN(Cc2cn(CC)nc2C)CC1	-0.2%	12.0%	?	8.4%	16.4µM*
Cc1ccc2c(c1)NC(=O)C(CC(=O)NCCCN1CCCCC1)O2 (stereo not given)	0.1%	10.4%	11.7%	-1.0%	-3.0%
COc1cc2c(NC3CCN(C)CC3)nc(N3CCCN(C)CC3)nc2cc1OCCOCCN(C)C	·	·	-29.4%	·	?
N/N=C1\CCCc2nonc21	0.4%	6.7%	-9.0%	1.2%	-2.9%
CC(C)(C)C(=O)C[n+]1cccc(C(N)=O)c1	5.3%	-1.5%	-1.1%	-4.3%	-23.1%
Cc1snc(SCC(=O)N/N=C(\N)COc2cccc(C(F)(F)F)c2)c1C#N	6.31µM*	5.01µM*	-6.4%	-0.5%	-19.9%
Nc1ncnc2c1ncn2[C@@H]1O[C@H](CNCc2ccc(OCc3ccccc3)cc2)[C@@H](O)[C@H]1O	·	·	10.3µM*	-1.4%	18.4µM*
CC(=O)NC(Cc1ccc(F)c(F)c1)C(=O)NC1CCN(C(=O)c2ccc(Cl)cc2)CC1 (stereo not given)	4.2%	16.1%	-12.2%	·	-0.7%
CC(=O)Nc1ccc(NC(=O)CCn2c(=S)oc3ccccc32)cc1	8.1%	-3.3%	20.5%	1.2%	-9.7%
Cc1cccc(N2CCN(C(=O)CCNS(=O)(=O)c3ccc4c(c3)CCN4C(=O)C3CC3)CC2)c1C	·	·	18.4µM*	2.2%	18.4µM*
CCc1ccc(N=CC2=C(O)CC(c3ccco3)CC2=O)cc1 (stereo not given)	13.7%	25.2%	-21.7%	5.1%	-9.9%
COc1ccc(C(=O)CCN2CCCCCC2)cc1	5.01µM*	3.16µM*	3.16µM*	4.9%	3.16µM*
OC1C(O)C(O)C(O)C(O)C1O (stereo not given)	-4.9%	3.4%	?	4.1%	15µM*!
COC1CCCN(Cc2cn(C)nc2-c2ccc(Oc3ccccc3)cc2)C1 (stereo not given)	-5.1%	5.4%	-27.3%	2.7%	-15.3%
COc1cccc2cc(-c3ccnc(=S)[nH]3)oc12	?	2.82µM*	·	1.3%	·
CCN1CCN(C(=O)c2ccc(CSc3ccc(C)cc3)cc2)CC1	-1.4%	23.0%	13µM*	-5.3%	?
CCCCOc1ccc(C2CCC(C(C)=O)C(C)C2)cc1 (stereo not given)	7.2%	20.9%	23.1µM*	-3.1%	?
COc1ccc(C(C)(O)c2nc(-c3cncnc3)cs2)cc1 (stereo not given)	·	·	-19.4%	·	-12.6%
